PubChem BioAssay AID651947 (Broad Institute, 2012)
Potency and affinity values are given separately. Results filed as inconclusive are left out. Values without a mark were called inactive.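 Rule for the calls: active = luminescence drop in HepG2 cells whose fitted half-effect dose is at most twice the top valid dose; inconclusive = flat curve with 30 to 70% signal loss, or unreliable fit; inactive = the rest.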

Assay: HepG2 hepatoma cell viability loss – plate reader, dry powder, cytotoxicity control, dose response (AID 651947)
Details: ATP luminescence (CellTiter-Glo), 48 h, stronger effect = lower value; at 26 µM unless noted

Row | SMILES | max activity
1 | c1ccc(CSc2nnc(-c3cc4ccccc4o3)o2)cc1 | 34.2% [at 6 µM]
2 | Cc1ccc(CSc2nnc(-c3ccccc3)o2)cc1 | 15.4% [at 3 µM]
3 | CS(=O)(=O)c1ccccc1-c1nnc(SCc2ccccc2)o1 | 22.6% [at 3 µM]
4 | COc1ccccc1-c1nnc(SCc2ccccn2)o1 | -21.6%
5 | COc1ccc(-c2nnc(SCc3ccc(Cl)cc3)o2)cc1 | -16.2% [at 0.38 µM]
6 | c1ccc(-c2nnc(SCCC3OCCCO3)o2)cc1 | 12.9% [at 0.8 µM]
7 | Brc1cccc(-c2nnc(SCc3ccccn3)o2)c1 | -18% [at 1.6 µM]
8 | O=S(Cc1ccccc1)c1nnc(-c2ccccc2)o1 (stereo not given) | -53.1%
9 | CC1(O)CN(CCSc2nnc(-c3ccccc3)o2)C1 | -33.4% [at 0.195 µM]
10 | c1ccc(CSc2nnc(-c3cnco3)o2)cc1 | -31.7% [at 12 µM]
11 | FC(F)(F)c1ccccc1-c1nnc(SCc2ccccc2)o1 | 15.6% [at 1.6 µM]
12 | c1ccc(CSc2nnc(-c3cccs3)o2)cc1 | -27.2% [at 12 µM]
13 | FC(F)(F)c1ccc(-c2nnc(SCc3ccccc3)o2)cc1 | 17.4% [at 3 µM]
14 | Clc1ccccc1CSc1nnc(-c2ccccc2)o1 | 17.5% [at 0.195 µM]
15 | CN(C)CCSc1nnc(-c2ccccc2)o1 | -18.8% [at 0.195 µM]
16 | CN(Cc1ccccc1)c1nnc(-c2ccccc2)o1 | -28.2%
17 | Fc1ccc(-c2nnc(SCc3cn(-c4ccccc4)nn3)o2)cc1 | -8.15%
18 | N#Cc1ccc(CSc2nnc(-c3ccccc3)o2)cc1 | -47.6% [at 3 µM]

Row | SMILES | max activity
19 | Fc1ccc(-c2nnc(SCc3cn(Cc4ccccc4)nn3)o2)cc1 | 22.1% [at 3 µM]
20 | FC(F)(F)c1cccc(-c2nnc(SCc3ccccc3)o2)c1 | 20.7% [at 12 µM]
21 | c1ccc(-c2nnc(SCC3CC3)o2)cc1 | 18.8% [at 0.38 µM]
22 | c1ccc(-c2nnc(SCc3ccccn3)o2)cc1 | 18.8%
23 | Cc1nnc(SCc2ccccc2)o1 | -55.2% [at 0.195 µM]
24 | Cc1ccc(-c2nnc(SCc3ccccn3)o2)cc1 | -42.6% [at 0.38 µM]
25 | FC(F)(F)c1cccc(CSc2nnc(-c3ccccc3)o2)c1 | -34.6% [at 1.6 µM]
26 | CS(=O)(=O)c1ccccc1CSc1nnc(-c2ccccc2)o1 | -12.5% [at 12 µM]
27 | c1ccc(CSc2ncc(-c3ccccc3)o2)cc1 | -32.2% [at 0.195 µM]
28 | COCCOCCSc1nnc(-c2ccccc2)o1 | -8.39% [at 1.6 µM]
29 | c1ccc(-c2nnc(SCCN3CCOCC3)o2)cc1 | -7.63% [at 0.38 µM]
30 | FC(F)(F)Oc1ccccc1-c1nnc(SCc2ccccc2)o1 | -9.41% [at 6 µM]
31 | O=S(Cc1cn(-c2ccccc2)nn1)c1nnc(-c2ccc(Cl)cc2)o1 (stereo not given) | -41.8% [at 12 µM]
32 | c1ccc(CNCCSc2nnc(-c3ccccc3)o2)cc1 | -50.5% [at 1.6 µM]
33 | c1ccc(CSc2nnc(-c3ccncc3)o2)cc1 | -43.6% [at 0.38 µM]
34 | N#Cc1cccc(-c2nnc(SCc3ccccc3)o2)c1 | 15.2%
35 | Cc1cccc(CSc2nnc(-c3ccc(Cl)cc3)o2)n1 | 26% [at 0.38 µM]
